PubChem BioAssay AID602441 (National Center for Advancing Translational Sciences (NCATS), 2012)
The campaign covered roughly 1,300 compounds. Fewer than 10 were called active. About 9% were inconclusive and are not listed. Calls come from the whole dose curve; as a rule, active = well fitted curve in the direction sought with a large enough effect; inconclusive = small, poorly fitted or top-dose-only effect, or another doubt; inactive = no such curve, though single readings can be large or run the other way. Only a sample is shown. Entries that show only a call come without a potency.

experiment: qHTS for antagonists of the Thyroid Stimulation Hormone Receptor: Hit Validation in Parental Cell Line; conditions: parental HEK293 cells lacking TSHR, counter-screen; series mostly up to 56.9 µM
In short: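 Counterscreen in untransfected parental HEK-EM 293 cells. Lysate cAMP displaces cAMP-d2 from cryptate-tagged anti-cAMP antibody, and homogeneous TR-FRET is read at 665 nm with 337 nm excitation after stimulation.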

SMILES	Potency
O=S(=O)(Nc1cccnc1)c1cc(Cl)ccc1Cl	inactive
CCCC(=O)OCCNc1cc(Sc2nc3ccccc3[nH]2)c2nonc2c1[N+](=O)[O-]	inactive
O=C(COc1ccccc1/C=C1\SC(=S)NC1=O)Nc1ccc(F)cc1	inactive
Cc1ccc(C)c(S(=O)(=O)N2CCN(C(=O)C3CCN(c4ncnc5sc(C)c(C)c45)CC3)CC2)c1	inactive
Cc1ccc(Oc2cc(NC(=O)CCCn3nc([N+](=O)[O-])cc3C)cc([N+](=O)[O-])c2)cc1	inactive
COc1ccc(C)cc1-n1nnnc1SCc1cc(=O)n2cc(C)ccc2n1	inactive
N#CC(C#N)=NNc1ccc(S(=O)(=O)N2CCCCC2)cc1	inactive
O=C(/C=C/c1ccc(Cl)cc1Cl)NCCSCc1ccccc1	inactive
Cc1cccc(NC(=O)C2C3CCC4C(CCC32)C4(Cl)Cl)c1 (stereo not given)	inactive
O=[N+]([O-])c1ccc(S(=O)(=O)c2ccccc2)nc1	inactive
COc1ccc(C(=O)/C(=C\c2ccco2)N2C=CC=CC2=C(C#N)C#N)cc1	inactive
O=C(Nc1nnc(C(F)(F)F)s1)c1ccc(Br)s1	inactive
Cc1ccc(OC(F)F)c(NC(=O)Nc2cccc(C(F)(F)F)c2)c1	inactive
CCOc1cc(/C=C/c2ccc3cccc([N+](=O)[O-])c3n2)ccc1OCC(=O)N(C)C	inactive
Cc1nc2ccc(Nc3nc4cc(S(=O)(=O)N5CCOCC5)ccc4o3)cc2s1	inactive
CCOc1ccc2nc(NC(=O)c3ccc(OCC4CCCO4)cc3)sc2c1 (stereo not given)	inactive
COc1ccc(-c2csc(/C(C#N)=C\c3ccc(O)c([N+](=O)[O-])c3)n2)cc1OC	inactive
O=C(NCc1ccc2c(c1)OCO2)C12CN(Cc3ccccc3)CC1C(c1cccc([N+](=O)[O-])c1)=NO2 (stereo not given)	inactive
Cc1cc(C)c(S(=O)(=O)c2c(C)cccc2C)c(Cl)n1	inactive
CC(CNC(=O)c1cc(COc2ccc3ncccc3c2)on1)c1ccccc1 (stereo not given)	inactive
CCOc1ccc(NS(=O)(=O)c2cc(NC(=O)c3cccc(C)c3)ccc2Cl)cc1	inactive
O=C(Nc1ccc2oc(-c3ccccc3F)nc2c1)c1ccc2c(c1)OCCO2	inactive
COc1ccc(CNC(=O)C(c2ccco2)N(C(=O)c2snc(C(N)=O)c2N)c2cccc(OC)c2)cc1 (stereo not given)	inactive

SMILES	Potency
COc1cccc(CN(C)C(=O)c2ccc(Oc3ccccc3)cc2)c1OC	inactive
O=C(Nc1ccncc1)c1cccc(S(=O)(=O)N2CCc3ccccc32)c1	inactive
O=C(c1ccco1)N1CCN(c2ncnc3c2nnn3Cc2ccccc2Cl)CC1	inactive
Cc1cc(=O)[nH]c(SCC(=O)Nc2ccc(Br)cc2)c1C#N	inactive
CC1CC(C)CN(C(=O)c2ccc3c(=O)n(Cc4ccc5c(c4)OCO5)c(=S)[nH]c3c2)C1 (stereo not given)	inactive
CCCOc1ccc(CSc2nc3ccccc3[nH]2)cc1	inactive
Cc1cc2cc(CCNC(=O)c3ccc(S(=O)(=O)N4CCCC4)cc3)c(=O)[nH]c2cc1C	inactive
Fc1ccc(/C=C2\CCCC3=C2Nc2ncnn2C3c2ccc(F)cc2)cc1 (stereo not given)	inactive
CN(C)S(=O)(=O)Oc1cccc(C(=O)Nc2ccc(Cl)c(Cl)c2)c1	inactive
Cc1cc(NC(=O)c2cc(-c3ccco3)on2)nn1Cc1ccc(Cl)cc1	inactive
COc1cccc(COc2cc3ccccc3nc2C)c1	inactive
COc1ccc(NC(=O)/C(Cl)=C(/Cl)S(=O)(=O)Cc2ccccc2)cn1	inactive
O=C(Nc1ccn(Cc2ccccc2F)n1)c1ccc(COc2ccccc2Cl)cc1	inactive
COc1ccc(/C=C2/SC(=S)NC2=O)cc1OCc1ccccc1	inactive
COc1ccc(S(=O)(=O)n2cnc3ccccc32)c(C)c1	inactive
N#CC(C#N)=C1C=CC=CN1/C(=C\c1ccco1)C(=O)c1ccccc1	inactive
Cc1csc2ncnc(N3CCN(S(=O)(=O)c4cccc(C(F)(F)F)c4)CC3)c12	inactive
N#C/C(=C(/O)COC(=O)c1ccc(C#N)cc1)c1nc2ccccc2s1	inactive
CC(Oc1ccc(Cl)cc1Cl)C(=O)Nc1cccnc1 (stereo not given)	inactive
Cc1ccc(C2=NS(=O)(=O)N(C)C(C(=O)NCc3ccc(F)cc3)=C2)cc1	inactive
CC(C)c1ccc(OCC(=O)Nc2cccc3c2CCCC3)cc1	inactive
Cc1ccc(C)c(C(=O)OCC(=O)Nc2cccc(S(=O)(=O)N3CCCCC3)c2)c1	inactive
